The results in this text go back to PubChem BioAssay AID1347120 (National Center for Advancing Translational Sciences (NCATS), 2019).

Structures are written as SMILES. The whole screen tested about 390,000 compounds, of which about 930 (0.24%) were called active. Inconclusive results (about 5%) are left out. Only a selection was taken, and actives are over-represented in it overall. Values without a mark were called inactive. Calls follow the shape of the dose curve; as a rule, active = well fitted activation curve with a large enough effect; inconclusive = small, poorly fitted or top-dose-only effect; inactive = no such curve, though single readings can be large or run the other way.
Potency is read from the fitted curve at half-maximal effect.

The nature of the experiment: qHTS for Suppressors of FUS Proteinopathy: Primary screen using FUS-linked yeast assay. Also: nearly all actives have a fitted effect of over 55% in size.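 As to growth rescue (activation): plate controls were DMSO vehicle for no effect and reference control for full effect.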 Conditions: S. cerevisiae FUS-expressing, OD600, 24 h; Potency: growth rescue; series mostly up to 76.6 µM; growth rescue (activation): at the top concentration. From the text: Several widespread neurodegenerative diseases, including Alzheimer disease, Huntington disease, Frontotemporal Lobar Degeneration (FTLD) and Amyotrophic Lateral Sclerosis (ALS), share a common pathological feature, namely accumulation of specific protein aggregates in diseased tissue. These diseases which is associated with protein misfolding (proteinopathies) have become increasingly problematic as the population ages and life expectancies are extended. Most proteinopathies are currently incurable, a situation confounded by the fact that the basis of neurodegeneration is generally poorly understood. There exists urgent and significant need to find therapeutics that can inhibit the toxicity associated with protein aggregation. A novel approach to understand the underlying mechanisms of neurodegenerative diseases has recently emerged in which the disease conditions are modeled in the yeast (Saccharomyces cerevisiae), a tractable eukaryotic organism with conserved protein quality control mechanisms. Yeast offers quick and reliable genetic manipulations and can be easily tailored to high-throughput screening (HTS).
For this project, a yeast model of the FUS proteinopathies (a spectrum of neurodegenerative diseases that include ALS and a subtype of FTLD) was generated and employed. The cytoplasmic accumulation of the DNA/RNA-binding protein FUS (also known as TLS) is causative to both familial and sporadic forms of ALS and FTLD. This yeast model recapitulates neuronal pathology by showing severe cytotoxicity associated with cytoplasmic accumulation of FUS aggregates and a specific interaction between FUS and TDP-43, another ALS-associated protein. […] Specifically, the cellular accumulation of misfolded FUS that disrupts RNA homeostasis in both yeast and higher eukaryotes. This model was validated to be suitable for quantitative HTS (qHTS) use for finding genetic or chemical factors that restore growth. […] Identified compounds that inhibits FUS-yeast toxicity is flagged, re-acquired, and validated for further investigation and optimization.
NIH Chemical Genomics Center [NCGC]
NIH Molecular Libraries Probe Production Centers Network [MLPCN]
Assay Submitter (PI): Frank Shewmaker PhD, Uniformed Services University of the Health Sciences
Compound CP55940 was used as the positive control. Column 1 was treated with CP55940 titration from 92uM (final concentration, 1:2 dilution), while Column 2 was treated with top dose 92uM. Columns 3 and 4 were treated with DMSO only as negative control to assess background and noise signal.
Four hundred fifty microliter of cultured yeast (in 20mL rich medium) provided by Dr. Shewmaker lab was incubated at 30C at 99% humidity for 3hr. The culture was then spun down at 4000rpm for 5min and the cell pellet was resuspended in 2mL of Sdmin Media + ALU(330) + 2.5% Raffinose. One hundred microliter of the suspension was added to 900uL of water and OD of the solution was obtained. Twenty mL of responding medium (provided by Shewmaker lab) + 2.5% raffinose was added to ensure cell density of 0.1; the solution was incubated overnight. Working cell solution (FUS-yeast in Sdmi + Sdmi + 1X ALU + 2% galactose media) was prepared (final OD at 0.005) and 3uL was dispensed in a 1536-well Aurora high based clear bottom assay plates. Controls and library compounds (at various final concentrations from 40uM to 0.32uM) were added using a 1536-well pin array using the Kalypsys pin-tool. The plates were then incubated for 24hrs in a cell-culture incubator (30C; 99% humidity). Absorbance at 600nm was then read using the PerkinElmer ViewLux plate reader.
Regarding `CCOc1ccc(Nc2c(S(=O)(=O)c3ccccc3)cnc3ccccc23)cc1`, the “growth rescue (activation)” value was 43.5%. On to `CSc1ccccc1NC(=O)CCS(=O)(=O)c1nc(-c2cccs2)cc(C(F)(F)F)n1`, for which the “growth rescue (activation)” value was -9.46%. Consider `CCN(CC(=O)Nc1ccc(Cl)c(S(=O)(=O)N(C)C)c1)Cc1nc2ccccc2c(=O)[nH]1`, for which the Potency was 31.6 µM (active). As for `CCC1CCCCN1C(=O)Cn1c(=O)n(CCCCCC(=O)NCc2ccccc2)c(=O)c2sccc21` (configuration not stated), the “growth rescue (activation)” value is 6.98%. On the same count and under the same terms, to `COc1ccccc1CNC(=O)Cn1nc(C)c2nn(-c3ccc(Cl)cc3)c(C)c2c1=O` belongs 43.3%; to `Cc1ccc(Cl)cc1N(C)C(=O)Cn1nc(Cc2cccnc2)c2ccccc2c1=O`, 14.5%. `COc1ccccc1NC(=O)c1sc2nc(C)c(C(=O)Nc3ccc(Cl)cc3)c(-c3ccc(Br)cc3)c2c1N`: the “growth rescue (activation)” value was 31%. For `COCCCNc1ccn2nc(-c3ccc(CC(C)C)cc3)cc2n1`, the Potency is 25.1 µM (active). Consider `COC(=O)[C@@]12CCCCC=C1N(CCc1ccc(Cl)cc1)C(=O)[C@H]2CC(=O)NCc1ccc(OC)c(OC)c1`, for which the “growth rescue (activation)” value was 39.4%. In the case of `Cc1ccc(CNC(=O)CSC2=Nc3ccccc3C3=NC(C)C(=O)N23)cc1` (configuration not stated), the “growth rescue (activation)” value is 17.6%. On to `CCOC(=O)N1CCN(C(=O)C[C@H]2C[C@@]3(C(=O)OC)C(=C[C@H](C(C)(C)C)O[C@@H]3C)N(Cc3ccc(Cl)cc3Cl)C2=O)CC1`, for which the Potency was 6.31 µM (active). For `COc1cc(OC)c(NC(=O)c2cc(S(=O)(=O)N3CCCC3)cn2C)cc1Cl`, the “growth rescue (activation)” value is -16.3%. For the compound `Cc1cccc(NC(=O)N(Cc2cc3cc(C)cc(C)c3[nH]c2=O)CC2COCCO2)c1` (configuration not stated), the Potency is 35.5 µM (active). Regarding `COc1ccc(NC(=O)NC(C)c2c(-n3cccc3)sc(C)c2C)cc1OC` (configuration not stated), the “growth rescue (activation)” value was 42.7%.

Take `COc1ccc(CCNC(=O)c2ccc3c(c2)sc2nc(-c4ccc(C)cc4)cn23)cc1OC`: the “growth rescue (activation)” value is 5.69%. In the case of `CCN(CC(=O)NC(=O)NCc1ccccc1)Cc1nc2ccccc2c(=O)[nH]1`, the “growth rescue (activation)” value is 6.69%. Same read-out and setting: the result for `CCN(CC)C(=O)CSc1nc2ccsc2c(=O)n1Cc1ccccc1Cl` reads 14%; that for `COP(=O)(O)CNC(=O)OCc1ccccc1`, -20.6%. Consider `Cc1ccc(Cc2cnc(N)s2)o1`, for which the Potency was 11.2 µM (active). As to `COC(=O)[C@]12C[C@H](CC(=O)NCCc3ccccc3OC)C(=O)N(Cc3ccco3)C1=C[C@H](C(C)C)O[C@@H]2C1CC1`, the “growth rescue (activation)” value was 40.9%. Still for that read-out and setting: to `COc1cccc(CNC(=O)CSc2c3c(nc4cc(Cl)ccc24)CCCC3)c1` belongs -8.26%. For `COc1ccc(C2C(=O)N(C3CCCCCC3)CC(=O)N2CCc2ccc(Cl)cc2)cc1OC` (configuration not stated), the “growth rescue (activation)” value was 21.5%.

In the case of `CCN(CC)S(=O)(=O)c1ccc2c(c1)N(CC(=O)NCC(C)c1ccccc1)C(=O)CO2` (configuration not stated), the “growth rescue (activation)” value is 14.3%. As for `CC(=O)Nc1ccc(NC(=O)CCCc2nc(-c3ccc(C(C)(C)C)cc3)no2)cc1`, the “growth rescue (activation)” value was 1.65%. As for `CCN(c1ncnc2c1cnn2-c1ccc(C)cc1)C1CCCCC1`, the “growth rescue (activation)” value is -6.13%. The same measure, in the same setting: the result for `Fc1ccc(Nc2nc(SCc3ccccc3Cl)nc3ccccc23)cc1` reads -4.05%.

With `C#CCOCCOCCOCCNc1nc(N2CCOCC2)nc(N2CCN(C(=O)[C@H](Cc3ccc(O)cc3)n3cc(CCO)nn3)CC2)n1`, the “growth rescue (activation)” value was -3.33%. Take `CCN1C(=O)[C@H]2[C@@H](c3ccc(-c4ccc(F)cc4)cc3)N[C@@](Cc3ccccc3)(C(=O)OC)[C@H]2C1=O`: the Potency is 11.2 µM (active). For `Cc1ccc2[nH]c(=O)c(CN(CCCN(C)C)C(=O)Nc3cccc(Cl)c3)cc2c1`, the “growth rescue (activation)” value is 19.3%. For the compound `CCNC(=O)Cn1nc(C)n2c(cc3c(OC)cccc32)c1=O`, the “growth rescue (activation)” value is -9.14%. On the same count and under the same terms, to `COc1ccc(OCCCn2c(C)nc3cc(C)c(C)cc32)cc1` belongs 25.3%.

On to `CCc1cccc(NC(=O)c2cc(-c3ccccc3)n[nH]2)c1`, for which the “growth rescue (activation)” value was -10.8%. Consider `O=C1CCC/C=C\C[C@@H](CC(=O)N(CCO)Cc2ccccc2)C(=O)NCCO1`, for which the “growth rescue (activation)” value is -10.1%. For the compound `O=C(CNC(=O)Cc1ccccc1)NCC(=O)OCC(=O)c1ccccc1Cl`, the “growth rescue (activation)” value is 22.9%. Turning to `COc1ccccc1C1/C(=C(/O)c2ccc(OC(C)C)cc2)C(=O)C(=O)N1c1cc(C)on1` (configuration not stated), the Potency was 20 µM (active). For the compound `COc1cccc(NC(=O)N2CCN(C(=O)c3nsc4ccccc34)CC2)c1`, the “growth rescue (activation)” value was 11.1%. For `COc1ccc(CC(=O)NCCc2sc3nc(-c4ccc(OC)cc4)nn3c2C)cc1`, the “growth rescue (activation)” value is -0.404%.

Take `Cc1cccc(Cn2c(SCc3ccc(C(=O)N4CCC(C)CC4)cc3)nc3ccncc32)c1`: the “growth rescue (activation)” value is 22.7%.

With `CC(C)Cc1ccc(-c2cc3nc(NCc4cccc(Cl)c4)ccn3n2)cc1`, the “growth rescue (activation)” value is -4.06%. The same measure, in the same setting: the result for `CCOC(=O)C1=C(C)NC(SC)=NC1c1ccccc1` (configuration not stated) reads 25.4%; that for `Cc1c(Cl)cccc1NC(=O)Cn1cc(C(=O)c2cccs2)c2ccccc21`, -1.82%; that for `CCN(CC(=O)Nc1cccc(S(N)(=O)=O)c1)Cc1nc2ccccc2c(=O)[nH]1`, -6.78%. For the compound `CC1Cc2cc(S(=O)(=O)CCC(=O)Nc3ccc(F)c(Cl)c3)ccc2N1C(=O)C1CC1` (configuration not stated), the “growth rescue (activation)” value was -4.02%. The same measure, in the same setting: to `CC(C)(C)c1ccc(S(=O)(=O)Nc2ccc(O)c(Sc3nc4ccccc4s3)c2)cc1` belongs 9.07%. As for `O=C(Nc1cc(C(F)(F)F)ccc1Cl)c1cc2nc(-c3ccc4c(c3)OCO4)cc(C(F)(F)F)n2n1`, the “growth rescue (activation)” value is 10.3%.

As for `CC(C)c1ccc(S(=O)(=O)Nc2ccc(O)c(Sc3nc4ccccc4s3)c2)cc1`, the “growth rescue (activation)” value was 30.6%. On to `CCOc1ccccc1NC(=O)C1CCCN(S(=O)(=O)c2cn(C)cn2)C1` (configuration not stated), for which the “growth rescue (activation)” value is 4.87%.
